From PubChem
Rows were chosen to be rich in hits. Some 0.9% of all compounds tested hit in one or more screens of this group.
SRC3 TRFRET art: flags TR-FRET format artefacts in PPARgamma SRC-3 recruitment agonist screen; TR-FRET artefact counter-screen, PPARgamma/SRC-3 format; stronger effect = higher value; TR-FRET ratio at 8 µM; 0.39% of 99,000 active; in the data active = TR-FRET ratio above about 2000
PPARg SRC-3 ag: PPARgamma-driven SRC-3 recruitment agonism; biochemical PPARgamma/SRC-3 coactivator recruitment assay; 0.26% of 200,000 active; activation, % at 8 µM; AID 731; P37231; in the data active = activation above about 23%;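 note: 0% = DMSO and 100% = reference agonist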
Target sequence (P37231 whole entry, looked up): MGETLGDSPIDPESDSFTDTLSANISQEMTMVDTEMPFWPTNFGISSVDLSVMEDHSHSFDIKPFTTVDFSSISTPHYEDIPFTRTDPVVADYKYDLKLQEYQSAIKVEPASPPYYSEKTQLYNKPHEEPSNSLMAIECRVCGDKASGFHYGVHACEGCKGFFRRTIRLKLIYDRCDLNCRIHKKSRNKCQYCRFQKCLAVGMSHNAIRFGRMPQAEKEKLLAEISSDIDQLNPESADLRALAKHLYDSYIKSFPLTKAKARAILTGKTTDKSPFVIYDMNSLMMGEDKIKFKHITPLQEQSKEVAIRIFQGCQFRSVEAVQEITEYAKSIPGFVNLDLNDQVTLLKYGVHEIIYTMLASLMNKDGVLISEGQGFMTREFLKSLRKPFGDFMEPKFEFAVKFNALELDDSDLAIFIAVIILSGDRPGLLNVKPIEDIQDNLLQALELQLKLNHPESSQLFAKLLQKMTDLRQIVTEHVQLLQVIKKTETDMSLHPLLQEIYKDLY
TR-FRET SRC-2 ct: flags TR-FRET format artefacts in PPARgamma SRC-2 recruitment agonist screen; TR-FRET artefact counter-screen; stronger effect = higher value; TR-FRET ratio at 8 µM; 0.4% of 200,000 active; AID 1049; in the data active = TR-FRET ratio above about 2000
PPARg SRC2 recr: agonists of SRC-2 recruitment by human PPARgamma. 0.34% of 200,000 active. P37231. activation, % at 8 µM. PPARgamma LBD-SRC-2 recruitment, biochemical;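 note: 0% = vehicle and 100% = reference agonist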
SRC1 TRFRET art: counter-screen for PPARgamma SRC-1 recruitment agonists: TR-FRET artefact; AID 1051; 0.34% of 99,000 active; TR-FRET detection artefact counter-screen, emission ratio; stronger effect = higher value; TR-FRET ratio at 8 µM; in the data active = TR-FRET ratio above about 2300
PPARg SRC-1 ag: PPARgamma-driven SRC-1 recruitment agonism. P37231. PPARgamma-SRC-1 coactivator recruitment biochemical assay. activation, % at 8 µM. 0.41% of 200,000 active; in the data active = activation above about 19%;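 note: 0% = DMSO and 100% = reference agonist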
PPARg SRC2 conf: confirmation of agonists of SRC-2 recruitment by human PPARgamma; 52% of 790 active; biochemical SRC-2 recruitment by PPARgamma; activation, % at 8 µM; shares compounds with PPARg SRC-3 ag;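 note: 0% = vehicle alone and 100% = reference agonist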
PPARg SRC1 conf: confirmation of agonists of SRC-1 recruitment by human PPARgamma; shares compounds with PPARg SRC-3 ag; PPARgamma–SRC-1 coactivator recruitment biochemical assay; activation, % at 8 µM; 43% of 790 active; AID 1300; in the data active = activation above about 20%;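 note: 0% = vehicle wells and 100% = reference agonist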
PPARg SRC3 ag: confirmation of agonists of SRC-3 recruitment by human PPARgamma; shares compounds with PPARg SRC-3 ag; biochemical PPARgamma-SRC-3 coactivator recruitment, agonist mode; activation, % at 8 µM; 29% of 790 active; in the data active = activation above about 24%;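 note: 0% = vehicle wells and 100% = reference agonist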
An asterisk follows results filed as active; nt = no result given. Cut-off read from the data, not from the text of the source, unless noted: active = activation above about 22%; inactive = the rest.

SMILES	SRC3 TRFRET art	PPARg SRC-3 ag	TR-FRET SRC-2 ct	PPARg SRC2 recr	SRC1 TRFRET art	PPARg SRC-1 ag	PPARg SRC2 conf	PPARg SRC1 conf	PPARg SRC3 ag
CN(C)CCCN1C(=O)C(O)=C(C(=O)c2cc3ccccc3o2)C1c1ccccc1 (stereo unspecified)	nt	90.0*	3299*	72.6*	nt	53.2*	69.9*	49.7*	44.6*
COc1ccc(NC(=O)/C=C/c2cc(Br)ccc2OC)cc1	nt	-0.1	1651	-3.2	nt	0.3	nt	nt	nt
Cn1c(-c2sc3cc(C(F)(F)F)cnc3c2-c2cccs2)n[nH]c1=S	2332*	22.4	2200*	29.9*	2475*	17.3	46.1*	41.5*	29.4*
C=CCc1cccc([C@@H]2[C@@H](C)CC[C@H]3C(=O)N4[C@@H](c5cc(OC)c(OC)c(OC)c5)c5[nH]c6ccccc6c5C[C@H]4C(=O)N23)c1	1513	-0.8	1356	6.2	1570	-0.6	nt	nt	nt
Cc1cc(C(=O)OCC(=O)c2ccc(Br)s2)c(C)o1	nt	31.3*	1872	7.8	nt	19.7*	41.1*	30.2*	29.7*
COc1ccc(CC(=O)NNC(=O)COc2ccc3ccccc3c2)cc1	4430*	142.3*	3867*	213.7*	6123*	193.8*	256.0*	195.8*	169.4*
CC(=O)c1sc(N2CCOCC2)nc1-c1ccccc1	2416*	26.9*	2097*	16.8	2416*	33.3*	36.5*	27.8*	23.6
CSC1=NSC2=NC(=O)/C(=C\c3coc4ccccc4c3=O)C(=N)N12	1493	28.5*	1437	14.8	1656	24.6*	9.2	9.7	21.7
Clc1ccc(-c2nnc(COc3ncnc4sccc34)o2)cc1	1682	4.6	1653	-1.1	1905	6.0	nt	nt	nt
CC1(c2ccccc2Cl)NC(=O)N(CC(=O)Nc2ccc3c(c2)OCO3)C1=O (stereo unspecified)	1688	-0.6	1709	2.8	1878	-2.6	nt	nt	nt
COC(=O)c1ccc(C2/C(=C(\O)c3cccc(OC)c3)C(=O)C(=O)N2CCCN(C)C)cc1 (stereo unspecified)	1661	1.5	1824	-0.4	2143	9.5	nt	nt	nt
CCOC(=O)N1CCN(C(=O)CSCc2ccccc2Cl)CC1	1583	1.6	1619	8.8	1668	2.9	nt	nt	nt
Cc1ccc(S(=O)(=O)c2nc(Nc3ccccc3)sc2Cl)cc1	1658	6.2	1595	8.0	1923	13.0	nt	nt	nt
Cc1ccc(S(=O)(=O)c2c(CO)c(-c3ccccc3)nn2C)cc1	1207	34.4*	1327	9.5	1892	16.7	10.5	15.9	17.9
Cc1ccc(OC(=O)CCC(=O)NC(C)c2ccccc2)cc1 (stereo unspecified)	1692	0.5	1376	-1.6	1631	5.7	nt	nt	nt
O=C(CCSc1nnc2ccc3ccccc3n12)Nc1ccc(F)cc1	nt	32.5*	1920	17.2	nt	9.9	29.4*	24.0*	19.5
Cc1c(NS(=O)(=O)c2cccc(C(=O)OCC(=O)N(C)C3CCCCC3)c2)c(=O)n(-c2ccccc2)n1C	1568	5.0	1619	8.0	2123	-5.4	nt	nt	nt
CCCCn1c(=S)[nH]c2c(oc3ccc(Cl)cc32)c1=O	nt	18.1	1792	16.6	nt	22.3*	12.3	5.0	11.3
CC(C)Sc1oc(-c2ccco2)nc1S(=O)(=O)c1ccccc1	nt	27.7*	2119*	46.2*	nt	18.7*	55.0*	46.1*	34.8*
CCOCCn1c(=NC(=O)c2cc(Cl)sc2Cl)sc2cc(S(N)(=O)=O)ccc21	4758*	29.5*	1600	-2.3	1763	6.7	nt	nt	nt
Fc1ccc2nc(Nc3nc4cc5c(cc4s3)OCO5)sc2c1	1305	-8.1	1428	4.2	1631	-5.7	nt	nt	nt
O=C(Nc1nccc(-c2cccs2)n1)c1cccs1	nt	3.5	1536	4.0	nt	-1.5	nt	nt	nt
Cc1nc(SCC(=O)Nc2ccc3c(c2)OCCO3)c2oc3ccccc3c2n1	nt	11.8	1540	15.8	nt	8.1	nt	nt	nt
O=C(NC(=S)Nc1ccccc1)c1ccc(Br)o1	1864	4.7	1845	7.8	1954	22.2*	nt	nt	nt
Cc1cccc(N2CCN(C(=S)c3ccc(-c4ccccc4[N+](=O)[O-])o3)CC2)c1	1768	2.9	1746	-0.9	1970	-3.6	nt	nt	nt
